From PubChem BioAssay (NCI)
This is part of a sample that, as a whole, favours compounds with a hit. Of some 79,000 tested, about 15% had one in any assay. No stated cut-off is given here; in the data, active means growth inhibition above about 70%; inactive means the rest.

Columns and labels:
[1] = NCI Yeast Anticancer Drug Screen. Data for the rad50 strain (AID 155);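 further: 0% = growth of vehicle-only cultures of the same strain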; conditions: S. cerevisiae rad50 strain growth inhibition; at 50.0 µM; stronger effect = higher value
Outline: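 Genetically altered yeast (DNA repair pathway); compound treatment; growth inhibition vs vehicle ctrl.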

[2] = NCI Yeast Anticancer Drug Screen. Data for the mec2-1 strain (AID 157); conditions: S. cerevisiae mec2-1 strain, at 50.0 µM, stronger effect = higher value
Outline: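 Using mec2-1 yeast: add compound, measure growth, express inhibition versus vehicle-treated cultures.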

[3] = NCI Yeast Anticancer Drug Screen. Data for the sgs1 mgt1 strain (AID 161);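 further: 0% = growth of cultures given vehicle only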; conditions: S. cerevisiae sgs1 mgt1 strain, at 50.0 µM, stronger effect = higher value
Outline: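 This yeast growth screen uses a strain with defined DNA-repair lesions; compound-treated growth is compared with vehicle-treated growth.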

[4] = NCI Yeast Anticancer Drug Screen. Data for the bub3 strain (AID 167); conditions: S. cerevisiae bub3 mutant strain, at 50.0 µM, stronger effect = higher value
Outline: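 Yeast carrying a defined mutation is treated with each compound, and growth is compared with that of vehicle-exposed cells to give inhibition.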

[5] = NCI Yeast Anticancer Drug Screen. Data for the mlh1 rad18 strain (AID 175); conditions: S. cerevisiae mlh1 rad18 strain growth inhibition; at 50.0 µM; stronger effect = higher value
Outline: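 Steps: expose repair-defective yeast to compound; measure growth; express inhibition against vehicle-treated controls.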

[6] = NCI Yeast Anticancer Drug Screen. Data for the cln2 rad14 strain (AID 165);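 further: 0% = growth equal to vehicle treated cultures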; conditions: S. cerevisiae cln2 rad14 strain, at 50.0 µM, stronger effect = higher value
Outline: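 Yeast strain cln2 rad14, bearing defects in cell cycle control and DNA repair, serves as the test system; values reflect growth inhibition compared with vehicle.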

Measured: growth inhibition

CC1(C)COC(c2ccc(C(F)(F)F)cc2C(O)c2ccc3ccccc3c2)=N1 (stereo not given)
inactive: [1] 11.8% | [2] -2.15% | [3] 3.8% | [4] -3.3% | [5] 10.3%

CC(=O)OCCn1c(=O)sc2ccccc21
inactive: [1] 3.1% | [2] 13.8% | [3] 3.2% | [4] -10.7% | [5] -1.4%

CCC(C)(O)c1cn(-c2cccc(S(=O)(=O)O)c2)nn1 (stereo not given)
inactive: [1] -9.3% | [2] -10.2% | [3] -8.05% | [4] -8.65% | [5] -8.35%

Cc1cc(S(=O)(=O)Nc2nc(N)nc(N3CCOCC3)n2)c(SCC(=O)O)cc1Cl
inactive: [1] 5.75% | [2] 19.4% | [3] 15.2% | [4] 6.25% | [5] 18.2%

COc1ccc(NC(=O)CSc2nc(C)nc3c2sc(=S)n3-c2ccccc2)cc1
inactive: [1] -16.7% | [2] -4.85% | [3] 2.95% | [4] -3.5% | [5] 4.45%

Nc1c(OCc2ccccc2)cccc1C(=O)O
inactive: [1] -7.1% | [2] -9.5% | [3] 10.9% | [4] -40.5% | [5] -12.2%

c1coc(C2SCSCS2)c1
inactive: [1] 0.35% | [2] 5.8% | [3] -6.7% | [4] -8.2% | [5] -4.2%

COc1ccc(OCC(=O)N2CCCCC2)cc1
inactive: [1] -2.95% | [2] -11.6% | [3] 0% | [4] 13.2% | [5] -1.65%

O=S1OC(c2ccccc2)C(c2ccccc2)O1 (stereo not given)
inactive: [1] -2.1% | [2] -10.5% | [3] -4.55% | [4] -1.45% | [5] -7.7%

CCN=C(N)CSS(=O)(=O)O
inactive: [1] -1.9% | [2] -28.1% | [3] -32.8% | [4] -22% | [5] -16.7%

COc1ccccc1NC(=O)N1CCN(c2cccc(C)c2)CC1
inactive: [1] 4.5% | [2] -2.3% | [3] 12.6% | [4] 37.4% | [5] -8.4%

N#[N+]c1ccc(Nc2ccccc2)cc1
inactive: [1] -8.2% | [2] 9.55% | [3] -20.1% | [4] -10.8% | [5] -4.25%

O=C(O)c1c(Cl)c(Cl)c(Cl)c(C(=O)O)c1Cl
inactive: [1] -2.05% | [2] 2.2% | [3] 7.25% | [4] 5.85% | [5] 19.2%

O=C(O)CSc1ncnc2nc[nH]c12
inactive: [1] 1.6% | [2] -30.2% | [3] 1.9% | [4] -5.25% | [5] -12.9%

O=C(O)CC1=C(c2ccccc2)C(O)(c2ccccc2)CC1=O (stereo not given)
inactive: [1] 4.75% | [2] 15.3% | [3] 7.05% | [4] 11.2% | [5] -11.1%

O=Cc1ccccc1[N+](=O)[O-]
inactive: [1] 18.9% | [2] -8.35% | [3] 15% | [6] 14.2% | [5] 17.9%

CN(C)CCSC(=Nc1ccccc1)N1CCCCC1
inactive: [1] -32.8% | [2] 1.7% | [3] -9.5% | [4] 8.15% | [5] -9.6%

Clc1ccccc1C(N1CCCCC1)C(Cl)(Cl)Cl (stereo not given)
inactive: [1] 26.6% | [2] 14.6% | [3] 12.8% | [4] 3.85% | [5] 21.3%

C/C(=N\n1c(-c2ccccc2)nc2ccccc2c1=O)c1ccc(C)cc1
inactive: [1] 5.25% | [2] 7.8% | [3] -2.7% | [4] 4.95% | [5] -1.75%

O=C1C=C(c2ccccc2)C(O)(c2ccccc2)/C1=C/C=C/c1ccccc1 (stereo not given)
inactive: [1] -3.55% | [2] -14.1% | [3] 6.5% | [4] -5.2% | [5] -8.35%

O=C(Nc1ccc(I)cc1)c1ccc([N+](=O)[O-])cc1
inactive: [1] 2.3% | [2] -11.1% | [3] -5.05% | [4] 0.35% | [5] -4.5%

CCCCC(C(=O)O)C(C)CC (stereo not given)
inactive: [1] 35% | [2] 12.2% | [3] 18.8% | [4] 36.5% | [5] 29.6%

CCCCCCCCCCCOc1ccc(Cl)cc1Cl
inactive: [1] 10.4% | [2] 16.5% | [3] 8.75% | [4] 30.2% | [5] 12.2%

CC(=O)NNc1nc(C)c(C(=O)/C=C/c2ccc(/C=C/C(=O)c3sc(NNC(C)=O)nc3C)cc2)s1
inactive: [1] -29.6% | [2] -3.4% | [3] -37.6% | [4] -13.2% | [5] -35.1%

CC(C(=O)OCc1ccccc1)(c1ccco1)N1C(=O)OC(c2ccccc2)C1c1ccccc1 (stereo not given)
inactive: [1] -4.35% | [2] -3.5% | [3] 4.55% | [4] -17.1% | [5] -23.1%

NC(CO)C(=O)NCC(=O)O (stereo not given)
inactive: [1] -29.5% | [2] 5.75% | [3] -30.2% | [4] -18.2% | [5] -23.9%

CCOC(=O)CNC(=O)C(=[N+]=[N-])C(=O)COc1ccc(Cl)cc1Cl
inactive: [1] 3.4% | [2] -9% | [3] 18.1% | [4] 19.4% | [5] -5.05%

CC(=O)Nc1cc([N+](=O)[O-])ccc1CC(O)c1ccccc1 (stereo not given)
inactive: [1] -2.25% | [2] -17.1% | [3] -4.1% | [4] -1% | [5] -16.4%

CC(=O)c1c2c(cc3c1CCC3)CCC2
inactive: [1] -15.4% | [2] -47.2% | [3] -20.1% | [4] -21.7% | [5] -0.8%

CCCCCC(CC)OC(=O)Nc1cccc2ccccc12 (stereo not given)
inactive: [1] 6.05% | [2] 7.2% | [3] 10.7% | [4] -3.35% | [5] 0.1%

CCOC(=O)C1(C(O)(C2CC2)C2(C(=O)OCC)CC2)CC1
inactive: [1] -9.1% | [2] -11.6% | [3] -12.3% | [4] 13.1% | [5] 5.45%

CCOC1(OCC)C2(Cl)C(Cl)=C(Cl)C1(Cl)C1CCCC12 (stereo not given)
inactive: [1] 23.7% | [2] 3.75% | [3] 11.5% | [4] -12.7% | [5] 20.6%

O=C(Nc1ccccc1)OC1CCCC12CC2 (stereo not given)
inactive: [1] 8.7% | [2] 4.9% | [3] -16.1% | [4] -2.25% | [5] 23.1%

CCCCCCCCCCCCn1[nH]c(C)c(C(=S)SCCCCCCCC)c1=O
inactive: [1] -7.2% | [2] 1.05% | [6] 1.45% | [4] 3% | [5] 7.3%

COc1ccc(-c2cc(-c3ccc(C)cc3)n(C3OC(COC(C)=O)C(OC(C)=O)C(OC(C)=O)C3OC(C)=O)c(=S)c2C#N)cc1 (stereo not given)
inactive: [1] -10.6% | [2] -11.2% | [6] 16.9% | [4] -2% | [5] 4.4%

CC(C)CC1CC(=O)C(=O)C(CC(C)C)C1 (stereo not given)
inactive: [1] 8.25% | [2] 0.5% | [6] -17.5% | [4] 3.95% | [5] -1.05%

CCC/C(CC)=N\Nc1ccc([N+](=O)[O-])cc1[N+](=O)[O-]
inactive: [1] -6.9% | [2] 9.4% | [6] 30.9% | [4] 12.9% | [5] -4.1%

Nc1nc(-c2ccccc2)c(N=Nc2ccc([N+](=O)[O-])cc2Cl)s1
inactive: [1] -4.7% | [2] 2.55% | [6] -13.1% | [4] -11.5% | [5] 3.6%

O=S(=O)([O-])[O-].O=c1[nH]cnc2[nH]ncc12.O=c1[nH]cnc2[nH]ncc12.[Cu+2]
inactive: [1] -22.1% | [2] -7.95% | [6] -32% | [4] -18.7% | [5] -18.1%

Cc1cccc(C)c1C1=NCCN1
inactive: [1] 3.55% | [2] -8.95% | [6] -39.2% | [4] -16.8% | [5] 1.65%

CC(=O)N1C(=O)NC(=O)C1(C)C
inactive: [1] -7% | [2] -29.9% | [6] -18.5% | [4] 1.5% | [5] -7.15%

CC(C)(C=O)OC(=O)c1cc([N+](=O)[O-])cc([N+](=O)[O-])c1
inactive: [1] 7.2% | [2] -14.2% | [6] 29.8% | [4] -8% | [5] 1.6%

CSC(/C=C/c1ccccc1)=Nc1ccccc1
inactive: [1] 3.2% | [2] 11.9% | [6] -21.6% | [4] 23.6% | [5] 15%

O=C(Nc1ccc2ccccc2c1)c1ccc(Cl)c(Cl)c1
inactive: [1] -5% | [2] 29.6% | [6] -6.8% | [4] 18.9% | [5] 27.4%

CN1CCC(O)(C(C)(C)C)CC1
inactive: [1] -5.05% | [2] -5.15% | [6] 10.9% | [4] -3.7% | [5] -68.9%

Oc1ccc(N=Nc2ccccc2)c(O)c1
inactive: [1] 54% | [2] 29.1% | [6] -18.9% | [4] 46% | [5] 64%

O=C(c1ccncc1)C(C(c1ccccc1)N1CCOCC1)N1CCOCC1 (stereo not given)
inactive: [1] 25.8% | [2] 8.25% | [6] 39.5% | [4] 13.6% | [5] 4.4%
